Measured values reported in paper PMC7862700, “An all-to-all approach to the identification of sequence-specific readers for epigenetic DNA modifications on cytosine”.

Columns and labels:
Experiment in all cases: DAPPL (digital affinity profiling via proximity ligation, sequencing); 10 mM Tris-HCl pH 7.5, 50 mM NaCl, 1 mM DTT, 4% glycerol, room temperature, 30 min; GST-TFs on glutathione beads, 16-mer random dsDNA library, 0.1% formaldehyde crosslink after washing; high values mean tight binding
Conditions in all cases: protein: recombinant; tags: N-terminal GST; dsDNA, one strand shown
FLI1 = target: T1, FLI1 (Homo sapiens, UniProt Q01543 1-452)
T1 sequence: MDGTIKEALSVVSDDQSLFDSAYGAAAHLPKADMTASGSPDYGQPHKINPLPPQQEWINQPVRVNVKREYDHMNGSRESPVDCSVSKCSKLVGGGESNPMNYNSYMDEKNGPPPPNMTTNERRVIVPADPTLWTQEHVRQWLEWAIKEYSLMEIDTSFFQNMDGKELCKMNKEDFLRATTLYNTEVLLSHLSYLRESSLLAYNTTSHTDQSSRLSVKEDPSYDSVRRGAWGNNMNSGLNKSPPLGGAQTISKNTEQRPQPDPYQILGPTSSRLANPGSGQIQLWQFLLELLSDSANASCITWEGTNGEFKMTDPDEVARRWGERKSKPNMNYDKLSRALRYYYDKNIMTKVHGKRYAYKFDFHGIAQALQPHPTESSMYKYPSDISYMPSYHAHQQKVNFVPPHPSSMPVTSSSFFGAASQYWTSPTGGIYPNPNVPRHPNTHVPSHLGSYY
Outline: (§1)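 Pools were built from human transcription factors expressed in yeast as GST fusions, captured on glutathione beads and DNA-barcoded, along with a tag-only sample. Incubation with 200 nmole of a 16-mer random double-stranded DNA library lasted 30 min at room temperature in Tris/NaCl/DTT/glycerol buffer, and was followed by washing, 0.1% formaldehyde crosslinking, proximity ligation, PCR amplification and Illumina NextSeq500 sequencing. Binding signal is the quotient of each hexamer's read frequency for a factor and its frequency for the tag-only sample.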

ELK1 = target: T2, ELK1 (Homo sapiens, UniProt P19419 1-428)
T2 sequence: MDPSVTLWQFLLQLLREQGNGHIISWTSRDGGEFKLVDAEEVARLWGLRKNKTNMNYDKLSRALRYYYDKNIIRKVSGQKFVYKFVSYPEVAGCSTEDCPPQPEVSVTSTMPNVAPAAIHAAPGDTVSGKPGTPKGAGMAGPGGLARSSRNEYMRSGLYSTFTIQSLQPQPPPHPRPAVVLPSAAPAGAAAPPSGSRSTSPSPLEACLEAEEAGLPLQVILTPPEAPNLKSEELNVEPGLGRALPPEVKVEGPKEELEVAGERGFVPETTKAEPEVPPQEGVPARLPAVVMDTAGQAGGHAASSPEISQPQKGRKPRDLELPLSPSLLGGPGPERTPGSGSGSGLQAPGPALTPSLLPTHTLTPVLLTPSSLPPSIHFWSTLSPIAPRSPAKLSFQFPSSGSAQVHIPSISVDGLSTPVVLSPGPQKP
Outline: as §1

GABPA = target: T3, GABPA (Homo sapiens, UniProt Q06546 1-454)
T3 sequence: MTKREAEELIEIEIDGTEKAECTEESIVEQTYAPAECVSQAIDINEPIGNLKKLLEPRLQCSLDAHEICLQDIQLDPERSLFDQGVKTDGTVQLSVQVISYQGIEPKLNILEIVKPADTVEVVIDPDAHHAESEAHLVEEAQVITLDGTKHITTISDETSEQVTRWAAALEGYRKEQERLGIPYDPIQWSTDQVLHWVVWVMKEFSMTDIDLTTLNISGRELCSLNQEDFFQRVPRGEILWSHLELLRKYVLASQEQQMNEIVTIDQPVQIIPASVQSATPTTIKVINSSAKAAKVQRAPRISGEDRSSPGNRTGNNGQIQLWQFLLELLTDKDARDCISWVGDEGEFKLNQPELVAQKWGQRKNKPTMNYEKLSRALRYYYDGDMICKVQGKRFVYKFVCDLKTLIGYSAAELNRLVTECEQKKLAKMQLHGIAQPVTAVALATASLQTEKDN
Outline: as §1

ERG = target: T4, ERG (Homo sapiens, UniProt P11308 1-479)
T4 sequence: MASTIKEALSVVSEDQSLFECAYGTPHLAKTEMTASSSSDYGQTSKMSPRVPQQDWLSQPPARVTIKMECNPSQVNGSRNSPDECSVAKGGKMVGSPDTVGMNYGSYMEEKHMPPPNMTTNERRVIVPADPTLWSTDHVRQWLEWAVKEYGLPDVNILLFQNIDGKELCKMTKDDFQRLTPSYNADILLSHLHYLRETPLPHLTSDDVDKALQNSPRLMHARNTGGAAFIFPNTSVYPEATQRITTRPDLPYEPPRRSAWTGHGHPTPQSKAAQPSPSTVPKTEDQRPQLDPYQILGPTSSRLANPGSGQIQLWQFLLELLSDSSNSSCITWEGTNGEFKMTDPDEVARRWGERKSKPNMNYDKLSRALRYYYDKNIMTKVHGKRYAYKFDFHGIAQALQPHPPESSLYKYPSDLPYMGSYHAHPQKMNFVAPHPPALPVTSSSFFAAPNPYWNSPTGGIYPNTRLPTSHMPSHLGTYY
Outline: as §1

ELF1 = ELF1 (Homo sapiens, UniProt P32519 1-619)
Chain of ELF1 (P32519 whole entry): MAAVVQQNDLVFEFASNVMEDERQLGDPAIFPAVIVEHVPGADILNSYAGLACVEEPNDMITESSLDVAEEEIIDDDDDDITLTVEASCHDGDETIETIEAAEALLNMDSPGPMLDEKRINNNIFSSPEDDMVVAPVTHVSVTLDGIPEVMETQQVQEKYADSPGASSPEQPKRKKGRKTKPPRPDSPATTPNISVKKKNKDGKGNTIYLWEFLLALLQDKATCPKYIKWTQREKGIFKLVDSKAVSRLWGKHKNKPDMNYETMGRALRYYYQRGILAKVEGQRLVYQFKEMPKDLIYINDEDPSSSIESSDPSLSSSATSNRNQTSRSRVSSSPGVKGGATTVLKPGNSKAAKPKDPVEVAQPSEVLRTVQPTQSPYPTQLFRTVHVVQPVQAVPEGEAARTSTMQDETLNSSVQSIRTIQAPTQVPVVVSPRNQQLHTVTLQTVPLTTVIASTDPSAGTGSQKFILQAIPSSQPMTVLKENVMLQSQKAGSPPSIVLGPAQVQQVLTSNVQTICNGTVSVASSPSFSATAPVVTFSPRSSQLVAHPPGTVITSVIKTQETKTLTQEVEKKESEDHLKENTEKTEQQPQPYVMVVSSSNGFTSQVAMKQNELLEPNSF
Outline: as §1

EHF = target: T5, EHF (Homo sapiens, UniProt Q9NZC4 1-300)
T5 sequence: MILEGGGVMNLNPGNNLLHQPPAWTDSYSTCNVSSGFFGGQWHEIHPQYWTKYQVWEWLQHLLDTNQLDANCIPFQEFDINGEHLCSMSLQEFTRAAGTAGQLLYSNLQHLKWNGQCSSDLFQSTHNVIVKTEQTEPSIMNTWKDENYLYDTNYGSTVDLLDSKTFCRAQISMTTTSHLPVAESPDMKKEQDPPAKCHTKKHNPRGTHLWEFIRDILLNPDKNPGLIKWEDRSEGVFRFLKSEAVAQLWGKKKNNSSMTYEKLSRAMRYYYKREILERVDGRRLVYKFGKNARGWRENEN
Outline: as §1

SPI1 = SPI1 (Homo sapiens, UniProt P17947 1-270)
Outline: as §1

SPIB = SPIB (Homo sapiens, UniProt Q01892 1-262)
Chain of SPIB (Q01892 whole entry): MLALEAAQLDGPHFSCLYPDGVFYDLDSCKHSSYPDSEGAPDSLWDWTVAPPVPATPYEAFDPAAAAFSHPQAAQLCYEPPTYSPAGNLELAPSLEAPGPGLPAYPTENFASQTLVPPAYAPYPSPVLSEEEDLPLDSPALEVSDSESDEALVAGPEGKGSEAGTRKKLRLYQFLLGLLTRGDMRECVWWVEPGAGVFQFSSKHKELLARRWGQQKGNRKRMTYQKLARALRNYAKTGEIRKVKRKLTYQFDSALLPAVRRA
Outline: as §1

ELK3 = target: T6, ELK3 (Homo sapiens, UniProt P41970 1-407)
T6 sequence: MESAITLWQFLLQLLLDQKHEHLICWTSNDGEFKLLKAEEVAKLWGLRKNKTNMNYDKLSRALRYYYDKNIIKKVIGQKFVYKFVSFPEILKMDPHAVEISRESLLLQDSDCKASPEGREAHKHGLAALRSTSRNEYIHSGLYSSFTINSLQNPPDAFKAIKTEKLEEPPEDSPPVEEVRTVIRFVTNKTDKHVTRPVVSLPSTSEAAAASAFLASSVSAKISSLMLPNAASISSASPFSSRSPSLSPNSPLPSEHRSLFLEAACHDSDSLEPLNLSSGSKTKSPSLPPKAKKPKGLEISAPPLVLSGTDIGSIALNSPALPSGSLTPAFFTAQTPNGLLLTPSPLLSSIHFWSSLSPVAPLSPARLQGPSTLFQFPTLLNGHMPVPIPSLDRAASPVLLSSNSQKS
Outline: as §1

| Sequence | binding signal (FLI1) | binding signal (ELK1) | binding signal (GABPA) | binding signal (ERG) | binding signal (ELF1) | binding signal (EHF) | binding signal (SPI1) | binding signal (SPIB) | binding signal (ELK3) |
| --- | --- | --- | --- | --- | --- | --- | --- | --- | --- |
| TGTGCT | 1.13 fold enrichment (6-mer frequency, TF over GST control) | 1.23 fold enrichment (6-mer frequency, TF over GST control) | 1.24 fold enrichment (6-mer frequency, TF over GST control) | 1.23 fold enrichment (6-mer frequency, TF over GST control) | 1.2 fold enrichment (6-mer frequency, TF over GST control) | 1.11 fold enrichment (6-mer frequency, TF over GST control) | 1.24 fold enrichment (6-mer frequency, TF over GST control) | 1.14 fold enrichment (6-mer frequency, TF over GST control) | 1.16 fold enrichment (6-mer frequency, TF over GST control) |
| TACGCG | 1.12 fold enrichment (6-mer frequency, TF over GST control) | 1.14 fold enrichment (6-mer frequency, TF over GST control) | 1.24 fold enrichment (6-mer frequency, TF over GST control) | 1.14 fold enrichment (6-mer frequency, TF over GST control) | 1.12 fold enrichment (6-mer frequency, TF over GST control) | 1.06 fold enrichment (6-mer frequency, TF over GST control) | 1.12 fold enrichment (6-mer frequency, TF over GST control) | 1.13 fold enrichment (6-mer frequency, TF over GST control) | 1.28 fold enrichment (6-mer frequency, TF over GST control) |
| AACCCC | 1.08 fold enrichment (6-mer frequency, TF over GST control) | 1.17 fold enrichment (6-mer frequency, TF over GST control) | 1.1 fold enrichment (6-mer frequency, TF over GST control) | 1.17 fold enrichment (6-mer frequency, TF over GST control) | 1.16 fold enrichment (6-mer frequency, TF over GST control) | 1.21 fold enrichment (6-mer frequency, TF over GST control) | 1.12 fold enrichment (6-mer frequency, TF over GST control) | 1.18 fold enrichment (6-mer frequency, TF over GST control) | 1.14 fold enrichment (6-mer frequency, TF over GST control) |
| TGGACT | 1.19 fold enrichment (6-mer frequency, TF over GST control) | 1.27 fold enrichment (6-mer frequency, TF over GST control) | 1.25 fold enrichment (6-mer frequency, TF over GST control) | 1.18 fold enrichment (6-mer frequency, TF over GST control) | 1.26 fold enrichment (6-mer frequency, TF over GST control) | 1.3 fold enrichment (6-mer frequency, TF over GST control) | 1.18 fold enrichment (6-mer frequency, TF over GST control) | 1.41 fold enrichment (6-mer frequency, TF over GST control) | 1.2 fold enrichment (6-mer frequency, TF over GST control) |
| TCGTCT | 1.52 fold enrichment (6-mer frequency, TF over GST control) | 1.34 fold enrichment (6-mer frequency, TF over GST control) | 1.43 fold enrichment (6-mer frequency, TF over GST control) | 1.34 fold enrichment (6-mer frequency, TF over GST control) | 1.4 fold enrichment (6-mer frequency, TF over GST control) | 1.38 fold enrichment (6-mer frequency, TF over GST control) | 1.26 fold enrichment (6-mer frequency, TF over GST control) | 1.42 fold enrichment (6-mer frequency, TF over GST control) | 1.23 fold enrichment (6-mer frequency, TF over GST control) |
| CGAACC | 1.1 fold enrichment (6-mer frequency, TF over GST control) | 1.29 fold enrichment (6-mer frequency, TF over GST control) | 1.22 fold enrichment (6-mer frequency, TF over GST control) | 1.15 fold enrichment (6-mer frequency, TF over GST control) | 1.23 fold enrichment (6-mer frequency, TF over GST control) | 1.19 fold enrichment (6-mer frequency, TF over GST control) | 1.17 fold enrichment (6-mer frequency, TF over GST control) | 1.13 fold enrichment (6-mer frequency, TF over GST control) | 1.21 fold enrichment (6-mer frequency, TF over GST control) |
| CTCGAT | 1.48 fold enrichment (6-mer frequency, TF over GST control) | 1.38 fold enrichment (6-mer frequency, TF over GST control) | 1.32 fold enrichment (6-mer frequency, TF over GST control) | 1.26 fold enrichment (6-mer frequency, TF over GST control) | 1.49 fold enrichment (6-mer frequency, TF over GST control) | 1.27 fold enrichment (6-mer frequency, TF over GST control) | 1.36 fold enrichment (6-mer frequency, TF over GST control) | 1.49 fold enrichment (6-mer frequency, TF over GST control) | 1.18 fold enrichment (6-mer frequency, TF over GST control) |
| TTCTCT | 1.29 fold enrichment (6-mer frequency, TF over GST control) | 1.3 fold enrichment (6-mer frequency, TF over GST control) | 1.27 fold enrichment (6-mer frequency, TF over GST control) | 1.32 fold enrichment (6-mer frequency, TF over GST control) | 1.33 fold enrichment (6-mer frequency, TF over GST control) | 1.27 fold enrichment (6-mer frequency, TF over GST control) | 1.3 fold enrichment (6-mer frequency, TF over GST control) | 1.16 fold enrichment (6-mer frequency, TF over GST control) | 1.29 fold enrichment (6-mer frequency, TF over GST control) |
